# Reference: PubChem BioAssay AID720582 (The Scripps Research Institute Molecular Screening Center, 2013)
# Screen size: about 370,000 compounds; about 2,300 (0.62%) were called active.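 How the source made its calls: active means inhibition above a per-campaign cutoff equal to the mean of compounds falling between control-based bounds plus 3 SD (cut at about 20% in these data); inactive means the rest.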 The entries come from a sample that favours actives as a whole.
# Target: Disintegrin and metalloproteinase domain-containing protein 10 (Homo sapiens) (UniProt O14672)
# Assay: blockers of ADAM10 peptide cleavage – biochemical, QFRET, HTS, primary screen (AID 720582);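 further: 0% = DMSO wells while the 100% control is not disclosed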
# Conditions: recombinant ADAM10, EDANS/DABCYL FRET peptide cleavage, 3 h; at 7 µM; hits give high values
# Sequence of Disintegrin and metalloproteinase domain-containing protein 10 (Homo sapiens) (O14672 214-748 limits assumed): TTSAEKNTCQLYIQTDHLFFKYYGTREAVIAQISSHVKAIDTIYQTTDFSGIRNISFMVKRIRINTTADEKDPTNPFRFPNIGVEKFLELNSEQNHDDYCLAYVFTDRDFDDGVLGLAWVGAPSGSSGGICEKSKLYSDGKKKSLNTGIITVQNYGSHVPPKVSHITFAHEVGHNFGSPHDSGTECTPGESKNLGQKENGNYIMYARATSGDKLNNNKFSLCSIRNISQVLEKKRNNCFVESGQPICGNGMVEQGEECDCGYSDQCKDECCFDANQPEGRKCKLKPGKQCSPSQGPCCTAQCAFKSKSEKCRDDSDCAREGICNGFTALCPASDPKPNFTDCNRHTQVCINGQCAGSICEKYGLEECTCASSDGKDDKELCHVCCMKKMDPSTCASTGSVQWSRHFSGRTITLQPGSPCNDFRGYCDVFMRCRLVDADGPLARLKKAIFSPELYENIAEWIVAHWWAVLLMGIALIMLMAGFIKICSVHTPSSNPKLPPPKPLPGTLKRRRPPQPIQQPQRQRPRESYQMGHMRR
row,SMILES,inhibition
1,Cc1cc(C)nc(NC(=S)N2CCN(c3ccc(C(F)(F)F)cn3)CC2)c1,-0.75% (inactive)
2,COc1ccc(-n2c(COc3ccccc3)nnc2SCC(=O)Nc2ccc3c(c2)OCO3)cc1,2.97% (inactive)
3,COc1ccc(/C=C/C(=O)OCC(=O)N2CCN(S(=O)(=O)c3ccc(C)cc3C)CC2)cc1OC,-21.9% (inactive)
4,Cc1ccc(N2C(=O)N3[C@@H]4c5ccccc5OC[C@@H]4[C@@H](c4ccccc4)[C@@]3(C)C2=O)cc1,20.3% (active)
5,CCN(c1ccc(NC(=O)COC(=O)CCc2nc3ccccc3n2-c2ccccc2)cc1)C(C)C,15.2% (inactive)
6,O=Cc1cn(CCOc2ccc(F)cc2)c2ccccc12,20.7% (active)
7,c1ccc2c(CCN3CCNC[C@H]3Cc3cccc4ccccc34)cccc2c1,79% (active)
8,Cc1ccc(CN2CCCCC(NC(=O)C3CCCCC3)C2=O)cc1 (configuration not stated),-0.65% (inactive)
9,COc1ccc(Cn2cc(COC(=O)N(C)Cc3ccccc3)nn2)cc1,1.83% (inactive)
10,Cc1cc(C(=O)NN=C/C=C/c2ccco2)n[nH]1,-13.7% (inactive)
11,CCOC(=O)[C@]12CCCC=C1N(Cc1ccc(OC)cc1)C(=O)[C@@H]2CC(=O)N1CCOCC1,0.19% (inactive)
12,C[C@H]1CCC/C=C/C(=O)c2c(O)cc(O)cc2CC(=O)O1,-6.63% (inactive)
13,COC(=O)C[C@@H]1CC[C@@H]2[C@H](COc3ccc(NC(=O)c4cccc(F)c4)cc3C(=O)N2C)O1,9.14% (inactive)
14,CCC[C@H]1C(=O)CC[C@@]23CCCN2C(=O)CCC[C@@H]13,-1.01% (inactive)
15,O=C(NCCc1ccc(Cl)cc1Cl)c1cc([N+](=O)[O-])c[nH]c1=O,20.1% (active)
16,C=CC[C@@H](Cc1ccc(F)cc1)C(=O)OC[C@H]1CCCN1C(=O)[C@H](CC=C)CC(=O)N(CCO)Cc1ccccc1,-2.18% (inactive)
17,O=C(Nc1ccc(Cl)c(Cl)c1)N1CC=C(c2ccccc2)CC1,-19.8% (inactive)
18,COc1ccc(CN(CCN2CCOCC2)C(=O)c2ccc(C)cc2)cc1OC,-9.63% (inactive)
19,O=C(CCCCCN1C(=O)C2C3C=CC(C3)C2C1=O)Nc1ccccn1 (configuration not stated),2.11% (inactive)
20,C[C@@H]1CN([C@@H](C)CO)C(=O)c2cccc(NC(=O)Nc3cccc4ccccc34)c2O[C@H]1CN(C)S(=O)(=O)c1ccccc1F,-24.8% (inactive)
21,CCOC(=O)Cn1c(SC)nc2sc3c(c2c1=O)CC(C)(C)OC3,-52.7% (inactive)
22,COc1ccccc1OCCOc1ccc(/C=C2\C(=N)N3N=C(C)SC3=NC2=O)cc1,-72.1% (inactive)
23,COc1ccc(C(=O)NNC(=S)NC(=O)c2ccccc2)cc1,24% (active)
24,Cc1csc(NC(=S)Nc2cccc(Cl)c2)n1,23.1% (active)
25,COc1cccc(C2CC(c3cccs3)=NN2C(=O)CSC2=NCCS2)c1OC (configuration not stated),-3.83% (inactive)
26,CCOC(=O)[C@]12CCCCC/C=C\1N(Cc1ccc(OC)cc1)C(=O)[C@H]2CC(=O)N1CCOCC1,3.26% (inactive)

row,SMILES,inhibition
1,C[C@H](C(=O)N(C)c1ccccc1)[C@@H](O)c1ccc(Cl)cc1,2.56% (inactive)
2,O=C(CCNC(=O)c1ccc([N+](=O)[O-])cc1)Nc1ccccc1N1CCOCC1,1.54% (inactive)
3,CN(NS(=O)(=O)c1cccs1)c1ncc(C(F)(F)F)cc1Cl,-3.41% (inactive)
4,Cc1ccc(NC(=S)NNC(=O)CSc2nnc(SCc3ccccc3Cl)s2)cc1,17.8% (inactive)
5,CC(C)(C)OC(=O)N1CCC(NC(=O)c2[nH]cnc2C(=O)N[C@@H](Cc2ccccc2)C(=O)OCc2ccccc2)CC1,26.5% (active)
6,O=C(C1CCCN1S(=O)(=O)c1ccccc1)N1CCc2ccccc2C1 (configuration not stated),5.1% (inactive)
7,CSc1nccc(NC(=O)c2ccc(C(C)(C)C)cc2)n1,10.6% (inactive)
8,Cc1cc(C)cc(OCC(=O)O/N=C(\N)Cc2ccc([N+](=O)[O-])cc2)c1,6.24% (inactive)
9,CCCCOCCCNC(=O)C[C@H]1C[C@@]2(C(=O)OC)C(=C[C@H](COCc3ccccc3)O[C@@H]2C)N(Cc2cccc3ccccc23)C1=O,11.9% (inactive)
10,NC(=O)c1ccccc1N(Cc1ccccc1)S(=O)(=O)c1ccccc1,14.4% (inactive)
11,Nn1c(SCC(=O)N2c3ccccc3Sc3ccccc32)nnc1-c1n[nH]c2c1CCC2,-5.44% (inactive)
12,CCc1ccc2c(c1)NC(=O)C2(C)Cc1ccc(OC(F)(F)F)cc1 (configuration not stated),14.9% (inactive)
13,COc1cccc(NC(=O)C2c3cc(OC)c(OC)cc3C(=O)N(C)C2c2cccnc2)c1 (configuration not stated),-5.09% (inactive)
14,N#Cc1nc(Cc2cccc3ccccc23)oc1NCc1ccc2c(c1)OCO2,22.7% (active)
15,O=S1(=O)c2c(cccc2N2CCSCC2)Oc2ccccc2CN1Cc1cn(Cc2ccc(F)cc2)nn1,-1.57% (inactive)
16,CC(c1c[nH]c2ccccc12)c1c(-c2ccccc2)n(C)c2ccccc12 (configuration not stated),-17.9% (inactive)
17,N[C@@H](Cc1ccccc1)C(=O)N1CCC[C@@H]1C(=O)N1CCC2CCN(S(=O)(=O)c3ccccc3)CC21 (some centres not stated),-2.11% (inactive)
18,CC1CCCC(C)N1C(=O)CN1CCN(c2nc(-c3ccc(F)cc3)cs2)CC1 (configuration not stated),1.47% (inactive)
19,CCC(C)(C)c1ccc(Oc2ccc(NC(=O)COC(=O)C3=COCCO3)cc2)cc1,35.7% (active)
20,CC[C@@]12C(=O)N(c3ccccc3)C(=O)N1[C@H](c1ccc(Br)cc1)[C@@H]1C(=O)N(C(C)(C)C)C(=O)[C@@H]12,15.3% (inactive)
21,COC(=O)C1NN=C(C(=O)c2ccc(Br)cc2)C1c1cccc(Br)c1 (configuration not stated),20% (active)
22,Cc1sc2nc(SCC(=O)c3ccc(O)c(O)c3)n(Cc3ccco3)c(=O)c2c1C,15.9% (inactive)
23,COc1ccccc1NS(=O)(=O)c1ccc(C)c(C(=O)NNC(=O)c2csc(N3CCOCC3)n2)c1,8.51% (inactive)
24,Cc1ccccc1-n1c(SCC(=O)Nc2cccc3ccccc23)nc(O)cc1=O,27% (active)
25,CCCNC(=O)C1CC(=O)N(c2ccc(OCc3ccccc3)cc2)C1 (configuration not stated),-1.57% (inactive)
26,COc1cc(NC(=O)COC(=O)c2cnc(C)cn2)c(C)cc1[N+](=O)[O-],2.74% (inactive)
